Experimental data taken from PubChem BioAssay (Tox21).
The source made the active and inactive calls. Unless noted, the call rests on the fitted dose curve; in most records, active means well fitted curve in the direction sought with a large enough effect in the repeat runs; inconclusive means weak or mixed curves; inactive means no such curve, though single readings can be large; an effect the other way counts as inactive or inconclusive.

How the values were obtained:
[1] = qHTS assay to identify small molecule antagonists of the thyroid receptor (TR) signaling pathway - cell viability counter screen (AID 743064); further: nearly all actives have a fitted effect of over 50% in size; further: potency means the concentration at half of the fitted maximal effect
How it was run: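 Fluorescence from CellTiter-Fluor, added after 23.5 h exposure at 37 °C, reported viability of GH3.TRE-Luc cells co-treated with compound and 1 nM T3. Measured in the same wells as the luciferase TR readout.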

[2] = qHTS assay to identify small molecule antagonists of the estrogen receptor alpha (ER-alpha) signaling pathway - cell viability counter screen (AID 743074; calls by dose curve;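 further: HEK293 cells carrying ER-alpha-UAS-bla reporter stimulated with 17beta-estradiol; nearly all actives have a fitted effect of over 45% in size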; further: potency means the concentration at half of the fitted maximal effect)
[3] = target: Aromatase (Homo sapiens) (UniProt P11511); experiment: qHTS assay to identify aromatase inhibitors (AID 743083); further: nearly all actives have a fitted effect of over 55% in size; further: potency means the concentration at half of the fitted maximal effect
Aromatase (Homo sapiens), sequence (P11511 whole entry, looked up): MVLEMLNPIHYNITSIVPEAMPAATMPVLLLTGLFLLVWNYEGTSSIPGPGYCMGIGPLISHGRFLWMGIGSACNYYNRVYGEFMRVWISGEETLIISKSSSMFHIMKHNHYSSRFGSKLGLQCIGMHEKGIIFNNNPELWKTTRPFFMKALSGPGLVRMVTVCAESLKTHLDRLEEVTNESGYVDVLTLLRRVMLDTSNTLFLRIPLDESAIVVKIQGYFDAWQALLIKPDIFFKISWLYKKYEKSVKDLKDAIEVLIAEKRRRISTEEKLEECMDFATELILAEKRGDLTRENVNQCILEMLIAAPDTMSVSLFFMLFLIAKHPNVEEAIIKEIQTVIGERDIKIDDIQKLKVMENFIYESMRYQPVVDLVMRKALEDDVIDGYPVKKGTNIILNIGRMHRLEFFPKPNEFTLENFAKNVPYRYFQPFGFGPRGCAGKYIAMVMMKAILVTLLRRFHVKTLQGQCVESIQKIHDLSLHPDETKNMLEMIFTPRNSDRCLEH

[4] = target: Aryl hydrocarbon receptor (Homo sapiens) (UniProt P35869); experiment: qHTS assay to identify small molecule that activate the aryl hydrocarbon receptor (AhR) signaling pathway (AID 743085); further: nearly all actives have a fitted effect of over 15% in size; further: potency means the concentration at half of the fitted maximal effect;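 on activation: HG2L7.5c1 human HepG2 liver cells with stably integrated DRE-driven firefly reporter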
Aryl hydrocarbon receptor (Homo sapiens), sequence (P35869 whole entry, looked up): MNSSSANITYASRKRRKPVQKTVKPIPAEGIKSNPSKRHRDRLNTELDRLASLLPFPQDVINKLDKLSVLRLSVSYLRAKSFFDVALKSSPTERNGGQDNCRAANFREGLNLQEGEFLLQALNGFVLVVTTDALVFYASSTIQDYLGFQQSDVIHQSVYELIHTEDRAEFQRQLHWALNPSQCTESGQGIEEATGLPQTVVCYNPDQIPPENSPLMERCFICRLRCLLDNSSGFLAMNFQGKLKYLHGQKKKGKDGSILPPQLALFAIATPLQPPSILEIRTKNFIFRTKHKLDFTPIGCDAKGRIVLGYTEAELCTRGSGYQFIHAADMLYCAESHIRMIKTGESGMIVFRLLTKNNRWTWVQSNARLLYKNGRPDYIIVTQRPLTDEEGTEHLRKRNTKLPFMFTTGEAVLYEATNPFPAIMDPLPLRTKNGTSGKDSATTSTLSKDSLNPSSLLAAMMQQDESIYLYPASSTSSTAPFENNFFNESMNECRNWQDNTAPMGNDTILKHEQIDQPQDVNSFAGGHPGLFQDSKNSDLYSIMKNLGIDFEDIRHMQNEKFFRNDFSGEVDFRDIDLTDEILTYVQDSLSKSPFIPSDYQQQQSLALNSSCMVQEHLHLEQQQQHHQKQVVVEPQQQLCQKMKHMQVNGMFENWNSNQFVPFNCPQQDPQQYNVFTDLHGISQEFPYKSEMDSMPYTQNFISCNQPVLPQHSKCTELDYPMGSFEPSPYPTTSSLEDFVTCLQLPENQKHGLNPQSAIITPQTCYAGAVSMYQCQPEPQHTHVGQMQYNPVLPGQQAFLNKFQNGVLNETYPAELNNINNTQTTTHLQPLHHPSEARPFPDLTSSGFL
How it was run: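 Cell line HG2L7.5c1 (human hepatoma, 20× DRE-luc). Plated, 5 h 37C, compound/DMSO added, 24 h 37C. CellTiter-Fluor 30 min 37C → fluorescence; then ONE-Glo 30 min RT → luminescence.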

[5] = qHTS assay to identify small molecule that activate the aryl hydrocarbon receptor (AhR) signaling pathway - cell viability counter screen (AID 743086); further: nearly all actives have a fitted effect of over 45% in size; further: potency means the concentration at half of the fitted maximal effect
How it was run: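 HepG2-AhR-luc (HG2L7.5c1) cells, 4000/well, were preincubated 5 h at 37C, exposed to compound in qHTS format for 24 hr at 37C, then given CellTiter-Fluor for 30 min; viability was read as fluorescence in the reporter wells.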

[6] = target: Peroxisome proliferator-activated receptor gamma (Homo sapiens) (UniProt P37231); experiment: qHTS assay to identify small molecule agonists of the peroxisome proliferator-activated receptor gamma (PPARg) signaling pathway (AID 743094; active means well fitted activation curve with a large enough effect in the signal ratio in the repeat runs, not every such curve was filed as active; inconclusive means weak or mixed curves, or effect the other way; inactive means no such curve, though single readings can be large or run the other way; the % refers to the signal ratio; further: potency means the concentration at half of the fitted maximal effect)
Peroxisome proliferator-activated receptor gamma (Homo sapiens), sequence (P37231 whole entry, looked up): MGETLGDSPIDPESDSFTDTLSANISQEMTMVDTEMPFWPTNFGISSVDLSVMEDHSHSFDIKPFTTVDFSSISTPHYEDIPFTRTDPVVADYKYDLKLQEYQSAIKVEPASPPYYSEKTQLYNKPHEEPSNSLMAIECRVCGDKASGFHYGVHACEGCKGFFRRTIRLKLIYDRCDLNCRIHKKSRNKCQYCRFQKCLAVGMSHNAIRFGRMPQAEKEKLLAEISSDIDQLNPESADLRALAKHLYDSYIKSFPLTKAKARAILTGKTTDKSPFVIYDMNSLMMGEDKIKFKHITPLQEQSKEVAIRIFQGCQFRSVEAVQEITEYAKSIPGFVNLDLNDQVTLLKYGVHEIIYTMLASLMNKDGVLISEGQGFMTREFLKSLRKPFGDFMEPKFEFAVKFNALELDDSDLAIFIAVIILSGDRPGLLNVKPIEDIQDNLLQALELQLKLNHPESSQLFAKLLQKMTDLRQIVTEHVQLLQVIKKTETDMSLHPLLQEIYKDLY
How it was run: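 Beta-lactamase FRET fluorescence was the read-out after a 1 h room-temperature substrate step, following 17 h compound treatment at 37C of HEK293H cells expressing a UAS-driven bla reporter responsive to PPARg.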

[7] = qHTS assay to identify small molecule antagonists of the peroxisome proliferator-activated receptor gamma (PPARg) signaling pathway - cell viability counter screen (AID 743194); further: nearly all actives have a fitted effect of over 55% in size; further: potency means the concentration at half of the fitted maximal effect
How it was run: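 PPARg-UAS-bla HEK293H cells were plated, rested 5 h at 37 C, then treated with compounds plus rosiglitazone (50 nM final) for 17 h at 37 C; viability was then read by CellTiter-Glo luminescence after 30 min at room temperature.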

[8] = qHTS assay for small molecule agonists of the antioxidant response element (ARE) signaling pathway - cell viability counter screen (AID 743203; calls by dose curve; further: nearly all actives have a fitted effect of over 55% in size; further: potency means the concentration at half of the fitted maximal effect)
How it was run: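 HepG2 cells carrying ARE-driven beta-lactamase; 2,000 cells/well; 5 hrs plating; compound pinned from DMSO; 16 hrs 37C/5% CO2; CellTiter-Glo added; 30 min RT; luminescence.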

[9] = qHTS assay to identify small molecule antagonists of the thyroid receptor (TR) signaling pathway (AID 743065); further: nearly all actives have a fitted effect of over 55% in size; further: potency means the concentration at half of the fitted maximal effect
How it was run: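 GH3.TRE-Luc rat pituitary cells carrying two TR response elements driving luciferase were plated for 4 h, given compound plus 1 nM T3 (final), and incubated 23.5 h at 37 C. ONE-Glo luminescence measured reporter inhibition; CellTiter-Fluor fluorescence tracked cytotoxicity.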

[10] = test system: thyroid hormone receptor (rat, GH3 cells); experiment: qHTS assay to identify small molecule agonists of the thyroid receptor (TR) signaling pathway (AID 743066; calls by dose curve)
[11] = target: Estrogen receptor (Homo sapiens) (UniProt P03372); experiment: qHTS assay to identify small molecule agonists of the estrogen receptor alpha (ER-alpha) signaling pathway (AID 743075; calls by dose curve;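 further: HEK293 GripTite cells with ER-alpha and UAS-driven beta-lactamase reporter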; further: potency means the concentration at half of the fitted maximal effect)
Estrogen receptor (Homo sapiens), sequence (P03372 whole entry, looked up): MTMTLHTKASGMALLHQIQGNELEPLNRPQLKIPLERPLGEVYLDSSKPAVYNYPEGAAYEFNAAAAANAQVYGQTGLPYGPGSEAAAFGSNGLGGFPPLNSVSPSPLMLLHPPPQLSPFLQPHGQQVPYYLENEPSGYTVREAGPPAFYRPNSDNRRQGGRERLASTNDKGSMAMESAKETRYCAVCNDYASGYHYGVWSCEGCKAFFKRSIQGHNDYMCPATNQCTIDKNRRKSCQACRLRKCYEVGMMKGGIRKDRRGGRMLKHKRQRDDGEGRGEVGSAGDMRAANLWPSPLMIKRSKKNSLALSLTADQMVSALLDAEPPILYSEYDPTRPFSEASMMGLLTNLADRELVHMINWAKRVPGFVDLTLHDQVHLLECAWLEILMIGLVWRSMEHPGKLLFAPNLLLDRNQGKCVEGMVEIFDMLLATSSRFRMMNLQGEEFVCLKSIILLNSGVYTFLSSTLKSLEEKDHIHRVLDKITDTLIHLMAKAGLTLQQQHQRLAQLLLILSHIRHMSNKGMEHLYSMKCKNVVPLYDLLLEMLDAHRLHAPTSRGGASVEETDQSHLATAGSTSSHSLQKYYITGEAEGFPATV

[12] = target: Estrogen receptor (Homo sapiens) (UniProt P03372); experiment: qHTS assay to identify small molecule agonists of the estrogen receptor alpha (ER-alpha) signaling pathway using the BG1 cell line (AID 743079); settings: BG1Luc4E2 cells, ERE-luciferase agonist, 22 h; activation: at 70.3 µM (top of the series); further: nearly all actives have a fitted effect of over 20% in size; further: potency means the concentration at half of the fitted maximal effect
[13] = qHTS assay to identify small molecule antagonists of the estrogen receptor alpha (ER-alpha) signaling pathway using the BG1 cell line (AID 743080; calls by dose curve;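 further: BG1 cells stimulated with 17beta-estradiol alongside compound; nearly all actives have a fitted effect of over 25% in size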); settings: BG1Luc4E2 ERE-luciferase antagonist mode, luminescence; activity change, negative = inhibition: at 70.3 µM (top of the series)
How it was run: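 BG1-Luc-4E2 cells (endogenous full-length ER-alpha, stable 4×ERE-luciferase) were starved 5 days in phenol-red-free medium with 10% charcoal-stripped FBS, plated 24 h, then given compound plus 17beta-estradiol for 21.5 h at 37 C; ONE-Glo luminescence read after 30 min.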

[14] = qHTS assay to identify small molecule antagonists of the estrogen receptor alpha (ER-alpha) signaling pathway using the BG1 cell line - cell viability counter screen (AID 743081);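 further: compound given together with 17beta-estradiol as the ER stimulus; nearly all actives have a fitted effect of over 45% in size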
[15] = qHTS assay to identify aromatase inhibitors - cell viability counter screen (AID 743084)
[16] = target: Peroxisome proliferator-activated receptor gamma (Homo sapiens) (UniProt P37231); experiment: qHTS assay to identify small molecule antagonists of the peroxisome proliferator-activated receptor gamma (PPARg) signaling pathway (AID 743191; calls by dose curve; further: nearly all actives have a fitted effect of over 30% in size)
How it was run: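 GeneBLAzer PPARg UAS-bla HEK293H cells carrying a UAS-driven beta-lactamase reporter were plated at 3000 cells/well, preincubated 5 h at 37C, then given compound for 17 h at 37C; LiveBLAzer B/G FRET substrate was read after 1 h at room temperature.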

[17] = qHTS assay for small molecule activators of the heat shock response signaling pathway - cell viability counter screen (AID 743209); further: nearly all actives have a fitted effect of over 50% in size; further: potency means the concentration at half of the fitted maximal effect
How it was run: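 Luminescence from CellTiter-Glo, added after the beta-lactamase FRET read, gave the viability signal. Cells were HSE-bla HeLa treated with DMSO-dissolved compounds for 5 h at 37 C following overnight plating.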

[18] = qHTS assay for small molecule activators of the heat shock response signaling pathway (AID 743210; active means well fitted activation curve with a large enough effect in the signal ratio in the repeat runs, with a control signal flat, not every such curve was filed as active; inconclusive means weak or mixed curves; the % refers to the signal ratio;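 further: HeLa cells with beta-lactamase reporter driven by heat shock elements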)
How it was run: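 Reporter gene assay: HeLa cells stably bearing an HSE-bla construct, compound treatment 5 h at 37 C, LiveBLAzer substrate 2.5 h at RT, fluorescence intensity.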

[19] = qHTS assay for small molecule agonists of the antioxidant response element (ARE) signaling pathway (AID 743202; active means well fitted activation curve with a large enough effect in the signal ratio in the repeat runs, not every such curve was filed as active; inconclusive means weak or mixed curves, or effect the other way; inactive means no such curve, though single readings can be large or run the other way; the % refers to the signal ratio)
How it was run: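 Compounds delivered in DMSO to ARE-bla HepG2 cells (2,000 cells/well, pre-incubated 5 h) and left 16 h at 37 C. LiveBLAzer B/G FRET substrate then added for 2 h at RT before fluorescence reading.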

[20] = target: Estrogen receptor (Homo sapiens) (UniProt P03372); experiment: qHTS assay to identify small molecule antagonists of the estrogen receptor alpha (ER-alpha) signaling pathway (AID 743069; active means well fitted curve in the direction sought with a large enough effect in the signal ratio in the repeat runs, not every such curve was filed as active; inconclusive means weak or mixed curves, or effect the other way; inactive means no such curve, though single readings can be large or run the other way; the % refers to the signal ratio; further: potency means the concentration at half of the fitted maximal effect)
How it was run: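 Estradiol-stimulated ER-alpha-UAS-bla HEK293 cells, 18 hr compound exposure at 37C. LiveBLAzer B/G substrate, 2 hr RT, fluorescence read.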
On the % scale 0 is the no-effect control and ±100 the full control effect.

CC(NCCC(c1ccccc1)c1ccccc1)c1ccccc1 (centres undefined)
inactive: Potency [4] | Potency [6]
active: Potency [1] 9.44 µM | Potency [2] 23.9 µM | Potency [3] 29.8 µM | Potency [5] 26.6 µM | Potency [7] 23.7 µM | Potency [8] 33.5 µM

O=C(c1ccccc1)c1cc(Cl)ccc1O
inactive: Potency [9] | Potency [10] | Potency [2] | Potency [13] | Potency [14] | Potency [15] | Potency [5] | Potency [16] | Potency [7] | Potency [8] | Potency [17] | Potency [18]
active: Potency [11] 58.5 µM [activator] | activation [12] 22.1%

C=C(C)C(=O)OCCC[Si](Cl)(Cl)Cl
inactive: Potency [1] | Potency [2] | Potency [14] | Potency [3] | Potency [15] | Potency [4] | Potency [5] | Potency [16] | Potency [7] | Potency [19] | Potency [8] | Potency [17] | Potency [18]

CN1[C@@H]2CC[C@@H]1CC(OC(=O)C(CO)c1ccccc1)C2 (some centres undefined)
inactive: Potency [1] | Potency [2] | Potency [14] | Potency [3] | Potency [15] | Potency [5] | Potency [7] | Potency [17]

CC(=O)Oc1ccc(C2(c3ccc(OC(C)=O)cc3)Oc3ccccc3NC2=O)cc1
active: Potency [9] 5.96 µM | Potency [20] 8.49 µM [inconclusive] | Potency [11] 7.56 µM [inconclusive]
inactive: Potency [10] | Potency [2] | Potency [14] | Potency [3] | Potency [15] | Potency [4] | Potency [5] | Potency [7] | Potency [8] | Potency [17] | Potency [18]

CCCCCCCC/C=C\CCCCCCCC(=O)N(C)CC(=O)O
active: Potency [1] 30.6 µM | Potency [9] 61.1 µM | Potency [6] 6.92 µM | Potency [17] 21.9 µM
inactive: Potency [12] | Potency [13] | Potency [14] | Potency [4]

C=CC(C)(CCC=C(C)C)OC(=O)/C=C/c1ccccc1 (centres undefined)
inactive: Potency [1] | Potency [20] | Potency [2] | Potency [11] | Potency [13] | Potency [14] | Potency [3] | Potency [4] | Potency [5] | Potency [7] | Potency [8]
active: Potency [12] 61.1 µM

[O]=[Zr]
inactive: Potency [1] | Potency [10] | Potency [2] | Potency [14] | Potency [3] | Potency [15] | Potency [4] | Potency [5] | Potency [6] | Potency [7] | Potency [8]

CNCC[C@H](Oc1cccc2ccccc12)c1cccs1
inactive: Potency [5]
active: Potency [1] 7.5 µM | Potency [9] 7.5 µM | Potency [4] 11.9 µM | Potency [7] 11.9 µM | Potency [8] 6.68 µM

O=C1OC(=O)c2cccc3cccc1c23
inactive: Potency [1] | Potency [10] | Potency [20] | Potency [2] | Potency [11] | Potency [12] | Potency [13] | Potency [14] | Potency [3] | Potency [5] | Potency [6] | Potency [16] | Potency [7] | Potency [8] | Potency [17] | Potency [18]

CCC(C)(C)c1cc(O)c(C(C)(C)CC)cc1O
inactive: Potency [1] | Potency [10] | Potency [11] | Potency [12] | Potency [14] | Potency [4] | Potency [5]
active: activity change, negative = inhibition [13] 6.54% | Potency [3] 24.3 µM | Potency [7] 21.9 µM | Potency [8] 54.5 µM | Potency [17] 38.9 µM

CCCCCCCCCCCCCCCC
inactive: Potency [9] | Potency [10] | Potency [20] | Potency [2] | Potency [11] | Potency [13] | Potency [14] | Potency [3] | Potency [15] | Potency [4] | Potency [5] | Potency [16] | Potency [7] | Potency [8] | Potency [17] | Potency [18]

CCN(CC)CCSC(=O)C(c1ccccc1)c1ccccc1
inactive: Potency [10] | Potency [2] | Potency [11] | Potency [12] | Potency [14] | Potency [3] | Potency [15] | Potency [4] | Potency [5] | Potency [7] | Potency [19] | Potency [8] | Potency [17]
active: Potency [9] 26.6 µM

CCCCCCCC/C=C\CCCCCCCC(=O)OCCOC(=O)CCCCCCC/C=C\CCCCCCCC
inactive: Potency [9] | Potency [10] | Potency [2] | Potency [11] | Potency [13] | Potency [14] | Potency [3] | Potency [15] | Potency [4] | Potency [5] | Potency [6] | Potency [7] | Potency [19] | Potency [8] | Potency [17] | Potency [18]
active: Potency [12] 71.2 µM
